# Out of some 190,000 compounds screened, about 1,300 (0.68%) were called active. Rule as the data show it: active = inhibition above about 50%; inactive = the rest. The full list was thinned out, with actives kept by preference.
# Target: Mannose-6-phosphate isomerase (Homo sapiens) (UniProt P34949)
# Assay: human PMI inhibitors, high substrate, primary screen, biochemical, fluorescence intensity, high mannose 6-phosphate (AID 1220)
# Conditions: recombinant PMI enzyme, coupled fluorescence intensity; at 20 µM; stronger effect = higher value
# Mannose-6-phosphate isomerase (Homo sapiens), sequence (P34949 whole entry, looked up): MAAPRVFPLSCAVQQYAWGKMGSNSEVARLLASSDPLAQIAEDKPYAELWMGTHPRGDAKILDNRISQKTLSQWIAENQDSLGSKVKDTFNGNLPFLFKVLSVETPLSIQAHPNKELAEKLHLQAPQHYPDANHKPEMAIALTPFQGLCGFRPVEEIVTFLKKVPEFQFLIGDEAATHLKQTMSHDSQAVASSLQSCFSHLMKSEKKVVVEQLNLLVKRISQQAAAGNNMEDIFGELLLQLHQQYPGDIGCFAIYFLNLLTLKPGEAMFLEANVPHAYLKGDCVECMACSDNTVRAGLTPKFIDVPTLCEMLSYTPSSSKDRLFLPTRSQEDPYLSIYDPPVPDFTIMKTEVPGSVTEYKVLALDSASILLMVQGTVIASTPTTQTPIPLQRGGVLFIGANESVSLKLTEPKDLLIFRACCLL
row,SMILES,inhibition
1,Cc1c(NC(=O)COc2cccc3c2OC(C)(C)C3)c(=O)n(-c2ccccc2)n1C,-6.1% (inactive)
2,O=C(NNC(=O)C1CC(c2cccnc2)=NO1)Nc1ccccc1F (configuration not stated),-6.2% (inactive)
3,C(=Nc1ccc(Nc2ccccc2)cc1)c1ccc2ccccc2c1,-17.3% (inactive)
4,CCn1c(CN2CCN(CCO)CC2)nc2ccccc21,2.7% (inactive)
5,Cc1ccccc1Nc1c([N+](=O)[O-])ccc2c1=NC1(CCCCC1)N=2,38.7% (inactive)
6,CCN(CC)P(=O)(Nc1ccc(SC(F)F)cc1)c1ccc(N(C)C)cc1NC(=O)c1ccco1 (configuration not stated),35.4% (inactive)
7,Cc1nn(-c2ccccc2)c(Cl)c1C1C(C#N)=C(N)Oc2c1c(C)nn2-c1ccccc1 (configuration not stated),9% (inactive)
8,COc1ccc(NC(=O)CSc2ccc(F)cc2)cc1S(=O)(=O)N1CCCCC1,8.6% (inactive)
9,CC(C)COCc1ccc(O)c2ncccc12,14.9% (inactive)
10,COc1cc(N2CCCC2)ccc1[N+](=O)[O-],19.4% (inactive)
11,N#Cc1cc([N+](=O)[O-])ccc1N1CCN(c2ccccc2O)CC1,10.8% (inactive)
12,CCc1ccc(NCc2cc3c(C)nn(-c4ccccc4)c3[nH]c2=O)cc1,8.8% (inactive)
13,CNC(=O)c1ccc(-c2sc3nc(N4CCOCC4)c4c(c3c2N)CC(C)(C)OC4)o1,48.4% (inactive)
14,O=C(Nc1ccc(S(=O)(=O)Nc2ncccn2)cc1)C1COc2ccccc2O1 (configuration not stated),8.2% (inactive)
15,c1ccc2c(c1)NC1(CCCCC1)n1c-2nc2ccccc21,8.3% (inactive)
16,CC(C)N1CCN(Cc2ccoc2)CC1CCO (configuration not stated),-6.7% (inactive)
17,O=C(Oc1ccc(/C=N/NC(=O)c2ccccc2O)cc1)c1ccccc1,-12.7% (inactive)
18,Nc1ncc2c(n1)-c1ccccc1CC2,32.5% (inactive)
19,Cc1cc(NC(=O)COC(=O)CCCOc2ccc(Cl)cc2C)no1,4.5% (inactive)
20,CCOC(=O)c1cc2c(ccn2C)n1Cc1ccc(Cl)cc1,52.4% (active)
21,COc1ccc(N2CCN(C(=O)c3cccc(F)c3)CC2)c([N+](=O)[O-])c1,11.8% (inactive)
22,COc1ccccc1-c1nc2cc3ccccc3cc2nc1-c1ccccc1,50.6% (active)

row,SMILES,inhibition
1,O=C(O)c1ccccc1OC(=O)C12CC3CC(CC(C3)C1)C2,2.3% (inactive)
2,Cc1nc(NC(=O)CN(C)S(=O)(=O)c2ccc(Br)cc2)sc1C,1.7% (inactive)
3,O=C(CO/N=C/c1ccc(OC(F)F)cc1)NC1CCCC1,0.6% (inactive)
4,COC(=O)CCSc1cc(NCCOC(C)=O)c([N+](=O)[O-])c2nonc12,43.1% (inactive)
5,Cc1cccc(OCC(=O)Nc2ccc3nc(C)sc3c2)c1,-10.9% (inactive)
6,O=C(c1cnn(-c2ccccc2)c1)c1ccccc1O,10.1% (inactive)
7,O=C(O)C1CCCCC1C(=O)Nc1ccccc1Cl (configuration not stated),-0.8% (inactive)
8,Cc1ccc(-n2nc3ccc(N)cc3n2)cc1,31.3% (inactive)
9,Cc1ccc(C)c(S(=O)(=O)Nc2ccccc2C(=O)Nc2cc(C)on2)c1,8.8% (inactive)
10,O=CN1CCN(C(C(=O)NC2CCCCC2)c2cc3c(cc2[N+](=O)[O-])OCO3)CC1 (configuration not stated),58.3% (active)
11,O=[N+]([O-])c1cc(Br)c(O)c(C=Nc2ccc(N3CCOCC3)cc2)c1,40.2% (inactive)
12,O=CN1CCN(C(C(=O)NC2CCCC2)c2cc3c(cc2[N+](=O)[O-])OCO3)CC1 (configuration not stated),31.4% (inactive)
13,Fc1ccc(-n2nnc(-c3cccnc3)n2)cc1,-1.8% (inactive)
14,CC(=O)Nc1cc(OC(C)=O)c2nonc2c1OC(C)=O,78.3% (active)
15,CCCCS(=O)(=O)Nc1ccc(C)cn1,57.3% (active)
16,CC1(C(=O)O)Sc2[nH]c(=O)sc2C2c3ccccc3OC(=O)C21 (configuration not stated),14.1% (inactive)
17,CC(Sc1cccc[n+]1[O-])C(=O)Nc1ccc(Oc2ccccc2)cc1 (configuration not stated),0% (inactive)
18,CN(Cc1ccccc1)CC(O)COc1ccc(CNCCc2ccncc2)cc1 (configuration not stated),-5.6% (inactive)
19,N#C/C(=C\c1cc(Cl)cc(Cl)c1O)C(=O)NC1CCCCC1,66.7% (active)
20,Cc1nc(SCC2(C)CC2(Cl)Cl)n[nH]1 (configuration not stated),-3.1% (inactive)
21,COc1cccc(NC(=O)C2CCCCC2)c1,5.6% (inactive)
22,Cc1cc(NC(=O)c2cc(-c3ccco3)on2)n(-c2ccccc2)n1,26.3% (inactive)

row,SMILES,inhibition
1,CC1=C(C(=O)OCC2CCCO2)C(c2coc3ccccc3c2=O)C2=C(CC(C)(C)CC2=O)N1 (configuration not stated),-4.3% (inactive)
2,Oc1ccccc1N=Cc1sc2ccccc2c1Cl,56.6% (active)
3,CC1CCC(NC(=O)Cn2cc3c(n2)CCCC3)CC1 (configuration not stated),3.7% (inactive)
4,Clc1ccccc1Cc1noc(CN2CCCCC2CCc2ccccn2)n1 (configuration not stated),16.4% (inactive)
5,Cc1[nH][nH]c(=O)c1C(c1c(C)[nH][nH]c1=O)c1cn(Cc2ccc(Cl)c(Cl)c2)c2ccccc12,58% (active)
6,Cc1ccc(C(=O)NCC(=O)OC(C)C(=O)NCCC2=CCCCC2)cc1C (configuration not stated),4.6% (inactive)
7,COc1ccccc1NC(=O)Nc1cc(NC(=O)Nc2ccccc2OC)c(C)nc1C,-9.6% (inactive)
8,CCOc1ccc(C(=O)CCNC(Cc2cnc[nH]2)C(=O)O)cc1 (configuration not stated),3.4% (inactive)
9,O=C1c2cccc3c(O)ccc(c23)C(=O)N1Cc1ccccc1,7.6% (inactive)
10,COc1ccc2c(c1)Cc1sc(NC(=O)c3ccccc3)nc1-2,-13.1% (inactive)
11,O=C(/C=C/c1ccc(Cl)cc1Cl)N1CCc2ccccc21,-2.2% (inactive)
12,Cc1ccc(NC(=S)Nc2cccc3cnccc23)cc1C,-34.8% (inactive)
13,C(=N\Nc1nc(N2CCOCC2)nc(N2CCOCC2)n1)/c1ccncc1,-1% (inactive)
14,Cc1ccc2cn[nH]c2c1[N+](=O)[O-],6.8% (inactive)
15,COC(=O)c1ccc(Sc2ccc(C)cc2)c(N)c1,9.7% (inactive)
16,COC(=O)c1cccc(NC(=S)N2CCN(c3ccccc3F)CC2)c1,4.7% (inactive)
17,COc1cc(-c2nc3ccccn3c2/N=C/c2cccc(OC)c2O)ccc1O,61.6% (active)
18,Cc1nnc(N/N=C/c2ccc([N+](=O)[O-])cc2)n1N,68.7% (active)
19,Oc1oc(-c2cccc3ccccc23)nc1/C=N/c1nccs1,9.5% (inactive)
20,CCOc1ccc(N(CC(=O)N/N=C/c2cccnc2)S(C)(=O)=O)cc1,-3.8% (inactive)
21,O=C(O/N=C1\CCCc2ccccc21)c1cccc(Cl)c1,7.1% (inactive)
22,C=CCn1c(N)c(C(=O)Nc2ccccc2)c2nc3ccccc3nc21,13.4% (inactive)

row,SMILES,inhibition
1,Cc1c2c(c(C)n1C)C(C(=O)NC1CCCCC1)N(Cc1ccccc1)C2=O (configuration not stated),-4.7% (inactive)
2,O=C1/C(=C\c2ccco2)SC(=S)N1c1ccccc1,51.3% (active)
3,CCCc1nnc2c(N(C)S(=O)(=O)c3ccccc3)nc3ccccc3n12,4.2% (inactive)
4,COC(=O)/C=C1/N/C(=N\c2nc(C)cc(C)n2)N(c2ccccc2)C1=O,13.3% (inactive)
5,Cc1ccccc1NC(=S)N1CCOCC1,-2.1% (inactive)
6,CCCN1C(=O)S/C(=C\c2ccc(N3CCOCC3)o2)C1=O,52.4% (active)
7,O=C(O)C1C2CCC(O2)C1C(=O)Nc1ccc(F)cc1 (configuration not stated),-3.9% (inactive)
8,CCOC(=O)C1CCN(C(=S)Nc2cccc(C)c2C)CC1,52.8% (active)
9,N#Cc1c(N)n(-c2ccccc2)c(=O)c2cc([N+](=O)[O-])ccc12,36.6% (inactive)
10,O=C(CSc1nc(O)cc(=O)[nH]1)N1c2ccccc2Sc2ccccc21,7.8% (inactive)
11,COc1ccc(/C=N/NS(=O)(=O)c2ccc(C)cc2)cc1OC(=O)c1ccc(C)cc1,-3.5% (inactive)
12,Cc1ccc2[nH]c3c(c2c1)CCNC3=O,-5.2% (inactive)
13,Cc1cc(C)n(/N=C\c2c(O)ccc3ccccc23)c(=O)c1C(N)=O,22.5% (inactive)
14,COc1nc(Nc2cccc([N+](=O)[O-])c2)nc(OC)n1,11.7% (inactive)
15,COc1cc(/C=C2/CCc3ccccc3C2=O)cc(OC)c1OC,23.1% (inactive)
16,Cc1cc(C)c(S(=O)(=O)/N=C2/C=C(SCC(=O)O)C(=O)c3ccccc32)cc1C,-32.3% (inactive)
17,CCOc1cccc(OCCOc2ccc(C(=O)c3ccccc3)cc2)c1,10.2% (inactive)
18,O=C(N/N=C\c1ccc([N+](=O)[O-])o1)C1COc2ccccc2O1 (configuration not stated),21.3% (inactive)
19,COCCCNCC1C(Oc2ccc(Cl)cc2)C(=O)N1c1ccccc1C (configuration not stated),-5.6% (inactive)
20,O=C(NCc1ccccc1)C1=C[C@@H](c2coc3ccccc3c2=O)C[C@@H](OCCCCO)O1,8.5% (inactive)
21,Cc1cc(C)nc(N/N=C/c2cc3c(cc2[N+](=O)[O-])OCO3)n1,1.3% (inactive)
22,COC(=O)/C=C1/N/C(=N\c2nc(C)cc(C)n2)N(c2cccc(C)c2)C1=O,50.4% (active)

row,SMILES,inhibition
1,CCOc1cc(NC(=S)Nc2ccccc2)c(OCC)cc1NC(=O)c1ccc(OC)cc1,56.8% (active)
2,Cc1cc(C)nc(N/N=C/c2ccc(N3CCOCC3)cc2)n1,4.7% (inactive)
3,COCCNC(=S)Nc1ccc2nc(N3CCCC3)cc(C)c2c1,12.4% (inactive)
4,Cc1ccc(N2C(N)=C(C#N)C(c3cccnc3)C3=C2CCCC3=O)cc1 (configuration not stated),47.7% (inactive)
5,Cc1ccc(C(NC(=O)C(C)C)c2cc([N+](=O)[O-])c3cccnc3c2O)cc1 (configuration not stated),53.9% (active)
6,CN(C)C=Nc1ncc2c3ccccc3n(CCN(C)C)c2c1C#N,17.9% (inactive)
7,Cc1cc(C)nc(N(C#N)S(=O)(=O)c2ccc(Br)cc2)n1,-3.3% (inactive)
8,Cc1nnc(C)c2c(C)n(-c3ccccc3N)c(C)c12,56.3% (active)
9,COc1ccccc1CC(=O)NCC(c1ccco1)N1CCCCC1 (configuration not stated),58.9% (active)
10,Cc1cc[n+](-c2nc3ccccc3nc2C(=C=[N-])C#N)cc1,51.9% (active)
11,Cc1cc(C)cc(NC(=S)Nc2cccc3cnccc23)c1,59.3% (active)
12,CCOc1cc(/C=C2/C(=O)N(c3ccccc3)N=C2C)ccc1OC(=O)c1cccs1,17% (inactive)
13,O=C(Nc1cccc2ccccc12)N1CCN(c2ccccc2)CC1,15.4% (inactive)
14,COC(=O)c1ccc(N2CCOCC2)c(F)c1,-3.2% (inactive)
15,CN1CCN(C(=O)C2=C[C@@H](c3ccc(C(F)(F)F)cc3)C[C@@H](OCCCCO)O2)CC1,1.4% (inactive)
16,COc1ccccc1-n1cnnc1SCC(=O)NCC1CCCO1 (configuration not stated),-9.1% (inactive)
17,O=C(Nc1nc(-c2cccs2)cs1)c1ccco1,12.4% (inactive)
18,COc1cc(C(=O)O/N=C2/C=CC(=O)C(C)=C2C)cc(OC)c1OC,66% (active)
19,O=C(Cn1nc(C(F)(F)F)c2c1CCC2)N1CCN(c2ccccc2)CC1,9.9% (inactive)

# — PubChem BioAssay AID1220 (Sanford-Burnham Center for Chemical Genomics, 2008)
